Assay outcomes as filed in PubChem.
hcDAF12 agonist – activates DAF-12 receptor from parasite H. contortus | HEK293 hcDAF-12 lit1-tk-luc reporter, luminescence; 0% DMSO, 100% Δ7-dafachronic acid | activation, % at 6.8 µM | hit rate 1.4% among 370,000 | AID 652067;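 active = activation above the mean of all tested compounds plus 3 SD, cut at about 5.5% in these data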;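 also: 100% = response to 3 µM Δ7-dafachronic acid high control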
hgDAF-12 ag – hgDAF-12 agonism, primary luciferase screen; AID 687014; activation, % at 6.8 µM; hit rate 1.8% among 370,000; HEK293 GAL4-hgDAF12 UAS-luciferase reporter, agonist luminescence; normalized to butyrate control;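 active = activation above a cutoff set at the mean of all screened compounds plus 3 SD, cut at about 10% in these data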;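 also: 0% = DMSO wells and 100% = sodium butyrate wells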
DAX1 inh-1 – inhibits human nuclear receptor DAX1; P51843; HEK293 Gal4-DAX1 luciferase reporter, luminescence; inhibition, % at 6.75 µM; hit rate 0.99% among 340,000; AID 504766;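 active = inhibition above the mean over all tested compounds plus 3 SD, cut at about 4.2% in these data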;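 also: 0% = DAX1-transfected cells with DMSO and 100% = empty-vector control cells with DMSO; inhibition shows as a rise in luminescence from relieved DAX1 repression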
Target sequence (P51843 207-470 limits assumed): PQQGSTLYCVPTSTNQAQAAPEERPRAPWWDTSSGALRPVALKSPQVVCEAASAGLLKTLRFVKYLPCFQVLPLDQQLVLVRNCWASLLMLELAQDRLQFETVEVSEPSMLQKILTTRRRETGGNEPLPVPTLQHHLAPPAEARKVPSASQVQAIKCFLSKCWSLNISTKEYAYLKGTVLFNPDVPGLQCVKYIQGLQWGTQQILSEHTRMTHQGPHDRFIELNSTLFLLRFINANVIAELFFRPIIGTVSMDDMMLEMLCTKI
DAX1 inh-2 – DAX1 (NR0B1) inhibition, primary screen. HEK293T StAR-luciferase reporter, SF-1/DAX-1 repression relief. inhibition, % at 6.8 µM. hit rate 1.1% among 370,000. AID 652010;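 active = inhibition above the mean over all tested compounds plus 3 SD, cut at about 3.6% in these data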;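 also: 0% = DAX-1 cells with DMSO and 100% = cells lacking DAX-1 with DMSO; higher inhibition means more luminescence from relief of DAX-1 repression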
ssDAF-12 act – S. stercoralis DAF-12 activation, primary screen. HEK293 ssDAF-12/GRIP1 lit1-tk-luc reporter, luminescence; % of 3 µM dafachronic acid response. activation, % at 6.8 µM. hit rate 1% among 370,000;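 active = activation above the mean over all tested compounds plus 3 SD, cut at about 0.9% in these data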;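 also: 0% = DMSO-only wells and 100% = 3 µM delta7-dafachronic acid wells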
LXRb hcDAF ctr – counter-screen for hcDAF-12 agonists: agonists of human LXR-beta | AID 743027 | shares compounds with hcDAF12 agonist | HEK293 Gal4-LXR tk-luc reporter, luminescence, 24 h; normalized: DMSO 0%, positive control 100% | activation, % at 6.8 µM | 3,400 tested, under 10 active;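 active = mean percent activation of the reporter above a cutoff set as the average over tested compounds plus their standard deviation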
Target sequence (P55055 whole entry, looked up, the tested form may be a part): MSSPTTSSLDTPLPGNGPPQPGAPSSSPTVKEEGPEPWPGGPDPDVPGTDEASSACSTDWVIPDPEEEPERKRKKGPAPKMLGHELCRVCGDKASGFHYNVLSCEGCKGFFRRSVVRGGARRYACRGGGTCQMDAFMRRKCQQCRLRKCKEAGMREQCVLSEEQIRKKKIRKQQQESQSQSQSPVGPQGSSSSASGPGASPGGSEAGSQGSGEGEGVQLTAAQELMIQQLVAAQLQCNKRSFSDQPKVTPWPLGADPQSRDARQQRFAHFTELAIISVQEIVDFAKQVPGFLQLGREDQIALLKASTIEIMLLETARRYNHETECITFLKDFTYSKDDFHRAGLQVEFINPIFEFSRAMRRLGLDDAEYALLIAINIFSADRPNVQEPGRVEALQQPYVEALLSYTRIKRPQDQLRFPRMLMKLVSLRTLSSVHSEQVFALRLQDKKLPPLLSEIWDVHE
hcDAF12 conf – hcDAF-12 agonism, confirmation assay; shares compounds with hcDAF12 agonist; HEK293 hcDAF-12 lit1-tk-luc reporter, luminescence; % of Δ7-dafachronic acid response; activation, % at 6.8 µM; hit rate 61% among 3,400; AID 743032;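 active = mean activation across triplicate tests above the threshold derived from the earlier primary screen, cut at about 5.5% in these data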;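 also: 0% = DMSO only wells and 100% = 3 µM Δ7-dafachronic acid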
hgDAF12 conf – hgDAF-12 agonism, confirmation assay; AID 743050; HEK293 GAL4-hgDAF12 luciferase reporter, agonist mode; percent of butyrate response; hit rate 80% among 3,300; shares compounds with hgDAF-12 ag; activation, % at 6.8 µM;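 active = mean activation over triplicate wells above the hit cutoff derived from the earlier primary screen, cut at about 11% in these data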;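 also: 0% = DMSO low control and 100% = 2 mM sodium butyrate high control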
LXR ag 2 – counter-screen for DAF-12 agonists: agonists of human LXR-beta; shares compounds with hgDAF-12 ag; HEK293 Gal4-LXR luciferase reporter, 24 h; activation, % at 6.8 µM; 3,300 tested, under 10 active; AID 743051;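 active = mean activation of the triplicate above a set limit carried over from the primary screen, none filed active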
Numbers without * were called inactive; . = no result shown. Most compounds without a hit are left out; they make up all but 4.1% or so of the library.

SMILES	hcDAF12 agonist	hgDAF-12 ag	DAX1 inh-1	DAX1 inh-2	ssDAF-12 act	LXRb hcDAF ctr	hcDAF12 conf	hgDAF12 conf	LXR ag 2
O=C(CN1CCN(Cc2ccccc2)CC1)N/N=C\c1c2ccccc2cc2ccccc12	-0.7	5.1	.	-1.7	-1.4	.	.	.	.
CC1=NN(C(N)=S)C(=O)C1N=Nc1ccc(O)cc1 (stereo unspecified)	-0.8	-1.7	1.9	0.0	-1.7	.	.	.	.
CCN(CC)C(=O)c1ncn2c1C(=O)NC[C@H]2C	-2.3	4.1	.	-0.5	-0.6	.	.	.	.
COc1ccc(-c2cc3c(=O)n(CC(=O)NC4CCN(Cc5ccccc5)CC4)ncn3n2)cc1	-0.7	2.5	1.9	-0.4	-1.2	.	.	.	.
CN(C)c1ccc(Nc2nc(-c3cccnc3)cs2)cc1	12.3*	18.2*	1.7	2.5	1.3*	2.1	9.7*	22.8*	1.1
COc1ccc2cc(-c3nc4ccccc4n3C)c(=O)oc2c1	6.8*	16.1*	3.0	4.1*	0.1	0.8	5.5	11.3*	0.4
CCCc1nc2c3ccccc3ccn2c1Cc1ccccc1	7.0*	23.1*	.	4.1*	1.3*	0.9	11.9*	16.5*	0.6
O=C(N=Nc1c(O)[nH]c2ccccc12)c1ccco1	9.8*	18.5*	4.4*	2.5	0.7	1.2	10.3*	17.3*	0.6
Clc1ccc(CN2CCN(N=Cc3c4ccccc4cc4ccccc34)CC2)cc1	-0.6	-1.0	.	0.3	-0.2	.	.	.	.
COc1ccc(CC(=O)Nc2c(C(=O)N3CCN(c4ccccc4)CC3)oc3ccccc23)cc1OC	0.0	2.5	-0.3	0.7	-1.5	.	.	.	.
CC[C@@H]1CC2=C(C(=O)OC(C)(C)O2)[C@H](c2ccc(F)cc2)O1	-0.7	-0.8	.	1.0	0.3	.	.	.	.
c1ccc(-c2csc(Nc3cccnc3)n2)cc1	8.1*	20.6*	1.2	-0.8	1.5*	0.5	7.9*	14.2*	0.5
Cc1ccc(NC(=O)c2cc3nc(C)cc(C)n3n2)cc1	8.5*	16.3*	0.5	4.3*	0.5	1.3	5.4	16.7*	0.7
COC(=O)c1ccccc1NC(=O)C1CCCC1	-1.3	-2.6	1.3	-0.6	-0.6	.	.	.	.
N#C/C(=C\c1ccc(OCc2ccc(C(=O)O)cc2)cc1)C(=O)N1CCOCC1	14.4*	18.6*	-6.2	3.5	1.6*	1.4	7.8*	20.5*	1.0
O=C(/C=C/c1ccccc1)c1c[nH]c2ccccc12	12.3*	20.3*	4.3*	3.1	3.8*	1.7	8.3*	18.7*	1.2
O=c1cc(-c2ccccc2)[nH]c2nc3ccccc3n12	10.8*	13.8*	0.9	3.7*	1.5*	1.9	15.2*	19.4*	1.1
C=CCNc1ncnc2c1cnn2-c1ccc(OC)cc1	6.6*	14.2*	3.6	4.3*	0.9*	1.6	5.8*	17.2*	0.8
CC(C)n1cnc2cc(NCc3nc4ccccc4n3C)ccc21	6.7*	14.2*	1.0	2.4	-0.6	1.2	6.1*	11.2*	0.7
O=C(Nc1cccc([N+](=O)[O-])c1)NC1CCCCN(Cc2cccc(Cl)c2)C1=O (stereo unspecified)	-1.2	-2.6	.	-0.5	-1.1	.	.	.	.
O=C1CC(c2ccccc2)Sc2nc3ccccc3n21 (stereo unspecified)	6.9*	19.1*	2.6	4.0*	1.1*	1.3	7.3*	11.8*	0.7
O=C(Nc1ccc2ccccc2n1)c1ccccc1Cl	7.2*	15.5*	3.1	1.4	-0.3	2.0	5.7*	17.6*	0.9
Cc1cccc(C)c1NC(=O)C(c1ccccc1)n1c(=O)c(-c2cc3ccccc3[nH]2)nc2ccccc21 (stereo unspecified)	2.8	0.9	.	0.5	0.2	.	.	.	.
COc1ccc(-c2cc(-c3ccccc3O)[nH]n2)cc1OC	7.9*	15.7*	3.8	3.6*	-0.5	1.3	3.5	16.2*	1.0
CN1CCN(C(=O)c2ccccc2NC(=O)c2sc3ccccc3c2Cl)CC1	-0.2	-0.7	1.5	-0.2	-0.9	.	.	.	.
SMILES	hcDAF12 agonist	hgDAF-12 ag	DAX1 inh-1	DAX1 inh-2	ssDAF-12 act	LXRb hcDAF ctr	hcDAF12 conf	hgDAF12 conf	LXR ag 2
Fc1ccc(Nc2nc(-c3cccnc3)cs2)cc1	10.5*	16.9*	8.0*	1.3	1.1*	1.1	10.4*	20.4*	0.8
COc1ccc2[nH]c(C(=O)Nc3cccc(C)n3)cc2c1	7.9*	15.3*	.	3.7*	0.9*	2.0	6.2*	21.9*	1.2
C[C@@H]1CN([C@H](C)CO)C(=O)c2cc(NC(=O)Cc3cn(C)c4ccccc34)ccc2O[C@H]1CN(C)S(=O)(=O)c1ccc(F)cc1	0.2	2.5	-0.9	0.0	-0.1	.	.	.	.
Cc1ccc(-c2nnc(NC3CCCC3)s2)cc1	9.2*	15.2*	3.6	2.2	0.0	0.9	3.0	18.6*	0.9
COC(=O)[C@]12C[C@H](CC(=O)NCCCN3CCCC3=O)C(=O)N(Cc3ccccc3)C1=C[C@H](C1CCCC1)O[C@@H]2C	1.0	0.9	.	-0.6	-1.2	.	.	.	.
O=C(O)c1cccc(COc2ccc3c(c2)CCC3)c1	10.1*	13.9*	-8.7	3.6*	2.8*	1.6	11.9*	23.0*	1.2
O=C(Cc1ccc(NC(=O)C2CCN(C(=O)C3CCCC3)CC2)cc1)Nc1ccc(C(=O)N2CCOCC2)cc1	0.6	0.7	0.3	-0.5	-1.4	.	.	.	.
O=C(Nc1ccc(NC(=O)c2ccccn2)cc1)C(=O)Nc1ccc2c(c1)OCCO2	0.6	3.8	-0.3	0.6	-0.5	.	.	.	.
CC(/C=C/C=C/c1ccccc1)=N/NC(=O)C(O)c1ccccc1 (stereo unspecified)	-1.6	0.7	1.5	0.0	-0.9	.	.	.	.
O=C(NCCc1ccccc1)OCc1cn(Cc2ccc(C(F)(F)F)cc2)nn1	-4.4	-0.6	.	-0.2	-1.2	.	.	.	.
COc1cc(OC)cc(C(=O)NCC(=O)OCC(=O)Nc2ccc(C)c(S(=O)(=O)N3CCOCC3)c2)c1	-1.8	0.3	1.0	-0.3	-1.3	.	.	.	.
O=C(Nc1ccc2ccccc2n1)c1ccc(Cl)cc1	10.1*	15.0*	3.1	1.5	0.7	1.7	7.0*	19.2*	0.8
Cc1ccc(-c2nnc(-c3ccccc3Br)o2)cc1	14.8*	19.6*	3.7	2.9	1.8*	1.4	10.1*	19.9*	1.3
CC(=NC1CCCCC1)C1=C(O)c2ccccc2C1=O	8.1*	15.8*	1.3	4.2*	0.6	0.7	5.8*	15.1*	0.6
O=C(N/N=C/c1c[nH]c2ccccc12)c1cc(-c2ccc3ccccc3c2)n[nH]1	7.9*	24.8*	-0.9	-0.7	-0.1	0.5	2.2	5.1	0.1
Brc1ccc(-c2nnc(-c3ccc4c(c3)OCO4)o2)o1	0.4	9.4	1.2	1.9	-1.2	.	.	.	.
